# Assay results reported in PubChem BioAssay (Tox21).
# Records with an inconclusive call do not appear. Where a call stands in place of a potency, no number is given. Activity calls are given as the source filed them. Calls follow the shape of the dose curve; as a rule, active = well fitted cell-killing curve with a large enough effect in the repeat runs; inconclusive = weak or mixed curves, or effect the other way; inactive = no such curve, though single readings can be large or run the other way.
# Assay: qHTS assay to identify small molecule agonists of the RXR signaling pathway - cell viability counter screen (AID 1159529);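 also: HEK 293T cells carrying an RXR-alpha UAS beta-lactamase reporter; nearly all actives have a fitted effect of over 50% in size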
# Conditions: RXR-alpha-bla HEK293T viability, CellTiter-Glo, 16 h; series mostly up to 76.8 µM
# Method in brief: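 Same-well viability check after the LiveBLAzer FRET read: CellTiter-Glo added, luminescence measured after 30 min at room temperature. Reporter HEK 293T cells had been treated with compounds for 16 hr following a 5 hr preincubation.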
Structure (SMILES),Potency,"activity change, negative = cytotoxicity"
O=Cc1ccccc1[N+](=O)[O-],inactive,–
NC(N)=NS(=O)(=O)c1ccc(N)cc1,inactive,–
NCC[C@H](O)C(=O)N[C@@H]1C[C@H](N)[C@@H](O[C@H]2O[C@H](CN)[C@@H](O)[C@H](O)[C@H]2O)[C@H](O)[C@H]1O[C@H]1O[C@H](CO)[C@@H](O)[C@H](N)[C@H]1O,–,9.63% [at 0.29 µM] (inactive)
C=C(C)[C@H]1CC=C(C)CC1,inactive,–
CO,inactive,–
CC(O)CN(CCCN(C)C)CCCN(C)C (centres undefined),inactive,–
FC(F)(F)C(F)(F)C(F)(F)C(F)(F)C(F)(F)C(F)(F)C(F)(F)C(F)(F)C(F)(F)C(F)(F)F,–,1.03% [at 6.97 µM] (inactive)
COC(=O)CCCCCCCCC(=O)OC,inactive,–
Cc1ncc(CSSCc2cnc(C)c(O)c2CO)c(CO)c1O,inactive,–
